# Sampled rows, rich in hits. Any-hit rate of the full collection: about 3.5%.
# Autofluor counter: flagged as autofluorescent in microsphere protease counterscreen. compound autofluorescence counterscreen, microsphere flow cytometry; stronger effect = higher value. fluorescence intensity (no concentration beside the values). actives 3.1% (n = 360,000). AID 624483; in the data active = fluorescence intensity above about 16000; inconclusive = no clear call, values can overlap the other calls
# Anthrax LF inh2: Bacillus anthracis LF protease inhibitors, primary screen, biochemical, multiplex microsphere, MLPCN library; actives 0.12% (n = 360,000); inhibition, % at 10 µM; Lethal factor (Bacillus anthracis), P15917; multiplex microsphere protease cleavage assay; note: plate controls were buffer without enzyme for full effect and enzyme alone for no effect
# Target sequence (P15917 whole entry, looked up): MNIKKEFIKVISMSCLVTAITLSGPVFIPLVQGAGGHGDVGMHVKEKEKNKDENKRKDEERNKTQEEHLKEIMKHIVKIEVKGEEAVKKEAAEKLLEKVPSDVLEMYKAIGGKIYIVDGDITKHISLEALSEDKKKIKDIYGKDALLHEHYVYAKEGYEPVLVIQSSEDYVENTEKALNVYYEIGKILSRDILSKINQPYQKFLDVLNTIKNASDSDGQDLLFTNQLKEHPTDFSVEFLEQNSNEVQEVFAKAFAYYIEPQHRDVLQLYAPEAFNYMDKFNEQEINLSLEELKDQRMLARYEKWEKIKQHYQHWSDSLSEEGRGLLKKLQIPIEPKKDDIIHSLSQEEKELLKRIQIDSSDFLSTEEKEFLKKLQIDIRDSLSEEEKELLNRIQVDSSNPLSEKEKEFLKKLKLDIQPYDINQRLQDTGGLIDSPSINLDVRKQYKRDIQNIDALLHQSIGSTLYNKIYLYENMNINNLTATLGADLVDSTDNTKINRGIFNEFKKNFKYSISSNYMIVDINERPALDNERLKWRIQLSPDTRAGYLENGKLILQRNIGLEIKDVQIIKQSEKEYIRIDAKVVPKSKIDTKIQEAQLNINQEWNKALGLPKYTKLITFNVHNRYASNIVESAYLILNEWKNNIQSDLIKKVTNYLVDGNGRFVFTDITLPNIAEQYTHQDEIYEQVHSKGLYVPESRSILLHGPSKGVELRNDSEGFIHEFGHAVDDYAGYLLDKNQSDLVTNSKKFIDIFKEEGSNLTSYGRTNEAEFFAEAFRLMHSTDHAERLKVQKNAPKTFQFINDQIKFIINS
# BoNT A protease: BoNT/A light chain protease inhibitors, primary screen, biochemical, flow cytometry, MLPCN library; Botulinum neurotoxin type A light chain protease (Clostridium botulinum A str. ATCC 3502); multiplex microsphere protease substrate cleavage; inhibition, % at 10 µM; actives 0.17% (n = 360,000); AID 588499, 2011; note: plate controls were buffer without enzyme for full effect and enzyme alone for no effect
# BoNT-F LC inh: BoNT/F light chain protease inhibitors, primary screen, biochemical, flow cytometry, MLPCN library; Botulinum neurotoxin type F light chain protease (Clostridium botulinum); Multiplex microsphere protease cleavage assay; inhibition, % at 10 µM; actives 0.22% (n = 360,000); AID 588497, 2011; in the data active = inhibition above about 35%, passing the limit was not always enough; inconclusive = no clear call, values can overlap the other calls; note: plate controls were buffer without enzyme for full effect and enzyme alone for no effect
# * marks the source's active call; other numbers are inactive results; ? = inconclusive. Cut-off read from the data, not from the text of the source, unless noted: active = inhibition above about 30%; inconclusive = no clear call, values can overlap the other calls; inactive = below that.
SMILES,Autofluor counter,Anthrax LF inh2,BoNT A protease,BoNT-F LC inh
CCOC(=O)N(C)C[C@@H]1OCc2cnnn2CCCC(=O)N([C@H](C)CO)C[C@@H]1C,3688,8,0,-1
O=C(/C=C/c1ccccc1)CC(O)(c1ccccc1)C(F)(F)C(F)F (centres undefined),5535,6,-1,-5
O=C(COC(=O)C1(c2ccc(F)cc2)CCCC1)NC1CC1,17844*,1,-3,-3
COc1cc(NC(=O)C2CC(c3ccccc3O)=NO2)cc(OC)c1OC (centres undefined),3346,-4,0,1
COc1ccccc1C(=O)Nc1ccc(N2CCN(Cc3ccccc3)CC2)cc1,2960,2,-1,2
Cc1ccc(NC(=O)c2csc(-c3ccccc3)c2C)cc1,23926*,2,0,0
Nc1ccccc1CCc1ccccc1N,2907,-4,0,-1
NNC(=O)c1cc2c(ccc3ccccc32)o1,3213,-8,0,-1
CC(C)(C)NC(=O)CN(Cc1cccs1)C(=O)CNS(=O)(=O)c1ccc(F)cc1,3144,0,0,-4
Cc1ccnc(N2CCC(C(=O)NCc3ccc4c(c3)OCO4)CC2)n1,20911*,0,?,4
O=C(NCc1cc(Cl)cc(Cl)c1)c1csc([C@@H]2O[C@H](CO)[C@H](O)[C@H](O)[C@H]2O)n1,3677,2,0,4
O=C(NCc1cccc(Cl)c1)c1cccc(S(=O)(=O)N2CCCC2)c1,3752,-3,-1,-4
Cc1nnc(SCC(=O)Nc2nccs2)s1,20118*,-3,0,-2
O=C(C1CCC(Cn2c(=S)[nH]c3ccccc3c2=O)CC1)N1CCN(c2ccccc2)CC1 (centres undefined),8979,-16,-1,-2
COc1ccc(CNS(=O)(=O)c2ccc3oc(C(=O)O)c(C)c3c2)cc1,7977,-2,0,-2
Cc1ccc(N/C(SCc2ccccc2C)=C(/C#N)C(=O)NCc2ccco2)cc1C,22786*,-7,-1,-2
CC(C)(C)OC(=O)CC1(C#N)c2ccccc2C(Br)=CN1C(=O)c1ccccc1 (centres undefined),4157,-2,0,-1
CSc1nc(NCc2ccco2)c2sc3nc(C(C)C)c4c(c3c2n1)CC(C)(C)OC4,19909*,0,?,0
CCOC(=O)N1CCN(C(=O)Nc2cccc(Cl)c2)CC1,19827*,-2,4,4
CC(C)(C)n1nnnc1CN(Cc1ccco1)Cc1cc2cc3c(cc2[nH]c1=O)OCO3,2202,-1,0,-10
CC(C)c1nnc(NC(=O)Cn2nc(-c3ccc4c(c3)OCCO4)ccc2=O)s1,17082*,-8,-4,-8
CC(C)C(=O)c1cc2c(cc1NC(=O)c1cccs1)OCCO2,23207*,-4,-2,-4
COc1ccc(F)cc1-c1cc(NC(C)=O)c2ncc(-c3cccc(C(F)(F)F)c3)n2c1,4098,-4,0,-5
Cn1c(Sc2ccc([N+](=O)[O-])cc2C(F)(F)F)nnc1-c1ccccc1,3769,0,0,9
CN1C(=O)NC(c2ccccc2[N+](=O)[O-])C2=C1CCCC2=O (centres undefined),5656,-9,-4,-13
SMILES,Autofluor counter,Anthrax LF inh2,BoNT A protease,BoNT-F LC inh
O=C(Nc1nc(-c2ccccc2)cs1)C1CCCCN1S(=O)(=O)c1ccc(Cl)cc1 (centres undefined),16281*,-5,1,-5
CCOc1ccc(OCC)c(NC(=O)CN2CCC(NC(=O)c3cccc(F)c3)CC2)c1,20291*,-2,0,-4
COc1ccc(NC(=O)Nc2ccc(Br)cn2)cc1OC,17621*,-3,-4,-13
Cc1ccccc1C(=O)Nc1c(C)[nH]c(=O)[nH]c1=O,4089,-4,-2,7
NC(=S)NN=C1CSSC1,3765,2,0,-4
Cc1ccc(-c2nnc(SCC(=O)Nc3ccc(S(=O)(=O)N4CCCCCC4)cc3)o2)cc1,9547,1,1,11
C=CCSc1nc2sc3c(c2c(=O)n1-c1ccc(C)cc1)CCN(C)C3,4217,1,36*,-5
CC(NC(=O)c1ccco1)c1cccc2ccccc12 (centres undefined),22307*,0,1,2
O=C(OCc1ccccc1)Oc1cncc(C(=O)O)c1,16938*,-6,-3,-5
COc1ccc(C(=O)N2CCC(C(=O)Nc3ccccc3OC)CC2)cc1,22688*,-1,?,-3
CCOc1ccc(-c2cc(C(=O)NCCCN3CCN(CC)CC3)c3ccccc3n2)cc1,21315*,0,?,-4
COc1ccccc1CNC(=O)c1ccccc1NS(C)(=O)=O,20558*,0,0,0
CCCS(=O)(=O)c1c(S(=O)(=O)CCC)c2c(N)cccn2c1C(=O)c1ccccc1,16615*,-2,?,-1
Cc1ccc2c(c1)sc1nc(=O)n(-c3ccc(Cl)c(Cl)c3)c(=O)n12,22447*,-2,?,-5
C=CCn1c(SCCOc2ccc(OC)cc2)nnc1C(C)NC(=O)c1ccc(OC)cc1 (centres undefined),8159,-3,0,-9
Cc1ccnc(N2CCCC(C(=O)NCc3cccs3)C2)n1 (centres undefined),3588,-5,0,21
O=C(NCCCCc1ccccc1)c1cccc(NC(=O)C2CCCC2)c1,3559,-7,0,5
FC(F)(F)c1cccc(Oc2ccc3c(C(F)(F)F)cc(C(F)(F)F)nc3n2)c1,21842*,-2,?,1
COCCn1c(SCC(=O)Nc2ccc(S(=O)(=O)N3CCOCC3)cc2)nc2ccccc21,23038*,-6,?,-4
Cc1ccc(-c2nnn(CC(=O)N(c3ccccc3)C(C(=O)NC(C)(C)C)c3cccs3)n2)o1 (centres undefined),3275,3,0,22
COC(=O)c1ccc(CNC(=O)C(C)N=C2NS(=O)(=O)c3ccccc32)cc1 (centres undefined),6716,-3,-7,-19
Cn1c(NCc2cccnc2)nc2cc(-c3cccc(C(=O)NCCO)c3)sc2c1=O,3770,-8,0,-2
O=C(O)c1cc(N/N=C/c2ccc3c(c2)OCCO3)ccc1Cl,2521,1,2,38*
COCCNC(=O)NC(=O)COC(=O)Cc1ccc2c(c1)OCCO2,22511*,0,0,1
C=C(C)CN1C(=O)C(O)(CC(=O)c2ccc3c(c2)OCCO3)c2ccccc21 (centres undefined),3347,0,0,-8
COc1ccc(C(=O)N2CCC(C)(C(=O)O)C2)c(OC)c1 (centres undefined),4145,-6,-1,-3
CCOc1cc(-c2nc(-c3ccc(C)nc3OCC)no2)cc(OCC)c1OCC,23089*,-6,?,-1
O=C(c1ccccc1)n1c2ccccc2c(=O)n1-c1ccccc1CCl,5282,1,-1,-15
O=C(CCCn1c(=O)c2sccc2n(CC(=O)NCc2ccco2)c1=O)NCc1ccco1,20462*,2,?,3

# Bioassay records deposited in PubChem BioAssay by NMMLSC.
